According to PubChem BioAssay (Tox21):
Values without a mark were called inactive. Inconclusive results are not listed. A call without a number means that no potency is given here. Calls of active or inactive are those of the source. Unless noted, calls come from the whole dose curve; as a rule, active = well fitted curve in the direction sought with a large enough effect in the repeat runs; inconclusive = weak or mixed curves; inactive = no such curve, though single readings can be large; an effect the other way counts as inactive or inconclusive.

What was measured:
[1] = qHTS assay to identify small molecule agonists of H2AX (AID 1224845; active = well fitted activation curve with a large enough effect in the signal ratio in the repeat runs, not every such curve was filed as active; the % refers to the signal ratio)
Procedure, shortened: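 Wild-type CHO-K1 cells, plated overnight, exposed 3hr at 37C to 15 concentrations (0.76% DMSO final). Lysed, then HTRF anti-pH2AX (S139) cryptate and anti-H2AX-d2 antibodies, 24 hr room temperature; 665/620 nm emission read.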

[2] = qHTS assay to identify small molecule agonists of the hypoxia (HIF-1) signaling pathway (AID 1224846; active = well fitted activation curve with a large enough effect in the signal ratio in the repeat runs, not every such curve was filed as active; the % refers to the signal ratio)
Procedure, shortened: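 A low-serum medium (0.5% dialyzed FBS) holding 2,000 HRE-bla ME-180 cells per well is preincubated for 5 hrs, dosed with compounds by pintool, and kept a further 17 hrs at 37C, 5% CO2 before CCF4-AM FRET detection of beta-lactamase.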

[3] = qHTS assay to identify small molecule agonists of H2AX - cell viability counter screen (AID 1224847; calls by dose curve; note: top concentration of the series differs between compounds; nearly all actives have a fitted effect of over 30% in size)
Procedure, shortened: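 Viability of CHO-K1 (wild type) cells after 3 hr compound exposure was measured by CellTiter-Glo luminescence.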

[4] = qHTS assay to identify small molecule antagonists of the estrogen related receptor (ERR) signaling pathway from Tox21 library (AID 1224848); note: nearly all actives have a fitted effect of over 50% in size
Procedure, shortened: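 ERR reporter cell line (from NTP) seeded 2,000 cells/well, rested 6 h at 37 C/5% CO2, then pin-dosed with compounds in DMSO. After 18 h at 37 C, ONE-Glo added; luminescence read after 30 min at room temperature.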

[5] = qHTS assay to identify small molecule agonists of the estrogen related receptor (ERR) signaling pathway from Tox21 library (AID 1224849; calls by dose curve; note: nearly all actives have a fitted effect of over 15% in size); settings: ERR reporter cell line, ONE-Glo luciferase, 18 h; at 92.4 µM (top of the series) unless noted
Procedure, shortened: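 Screening used an NTP-provided ERR luciferase cell line. Compounds in DMSO were added 6 h after seeding and left 18 h at 37 C before a 30 min ONE-Glo step and luminescence reading.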

[6] = qHTS RealTime-Glo MT Cell Viability Assay in HepG2 cells - 24 hour (AID 1224867); note: nearly all actives have a fitted effect of over 50% in size
Procedure, shortened: (§1)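 Viability was tracked continuously by NanoLuc luminescence from prosubstrate reduced by living HepG2 cells, at successive time points over 40 h of compound exposure. Cells with reagent were preincubated 5 h at 37 °C before compound addition.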

[7] = qHTS RealTime-Glo MT Cell Viability Assay in HEK293 cells - 32 hour (AID 1224868); note: nearly all actives have a fitted effect of over 50% in size; note: potency is the fitted concentration of half-maximal effect
Procedure, shortened: (§2)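 Viability tracked continuously by luminescence as live cells reduce a prosubstrate for NanoLuc; HEK293 cells preincubated 5 h, compound-treated at 37 C, and read at 0, 8, 16, 24, 32 and 40 h.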

[8] = A CellTox Green Cytotoxicity Assay to monitor cytotoxicity in HEK293 cells - 0 hour (AID 1224869); note: nearly all actives have a fitted effect of over 50% in size
Procedure, shortened: (§3)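 Fluorescence intensity, read at 0, 8, 16, 24, 32 and 40 h of compound treatment, reflected dye binding to DNA of dead HEK293 cells; compounds (23 nL, DMSO) were added 5 h after plating cells with reagent.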

[9] = qHTS RealTime-Glo MT Cell Viability Assay in HepG2 cells - 40 hour (AID 1224870); note: nearly all actives have a fitted effect of over 50% in size
Procedure, shortened: (§4)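 HepG2 cells (600/well) mixed with RealTime-Glo MT reagent, settled 5 h at 37 C/5% CO2 before compound addition. Nonlytic NanoLuc luminescence from viable-cell prosubstrate reduction read repeatedly during 40 h treatment at 37 C.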

[10] = A CellTox Green Cytotoxicity Assay to monitor cytotoxicity in HEK293 cells - 40 hour (AID 1224871); note: nearly all actives have a fitted effect of over 45% in size
Procedure, shortened: as §3

[11] = qHTS RealTime-Glo MT Cell Viability Assay in HEK293 cells - 16 hour (AID 1224872); note: nearly all actives have a fitted effect of over 50% in size; note: potency is the fitted concentration of half-maximal effect
Procedure, shortened: as §2

[12] = qHTS RealTime-Glo MT Cell Viability Assay in HepG2 cells - 8 hour (AID 1224873); note: nearly all actives have a fitted effect of over 55% in size
Procedure, shortened: as §4

[13] = qHTS RealTime-Glo MT Cell Viability Assay in HEK293 cells - 40 hour (AID 1224874); settings: RealTime-Glo luminescence; max response: active compounds read low; note: nearly all actives have a fitted effect of over 50% in size; note: potency is the fitted concentration of half-maximal effect
Procedure, shortened: (§5)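 Viable HEK293 cells reduce a cell-permeant prosubstrate; the product diffuses out and is consumed by NanoLuc in the medium to give light. Compounds went in after a 5 h incubation and plates were read over the treatment course.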

[14] = A CellTox Green Cytotoxicity Assay to monitor cytotoxicity in HEK293 cells - 24 hour (AID 1224875); note: nearly all actives have a fitted effect of over 45% in size
Procedure, shortened: as §3

[15] = A CellTox Green Cytotoxicity Assay to monitor cytotoxicity in HepG2 cells - 16 hour (AID 1224876); note: nearly all actives have a fitted effect of over 45% in size
Procedure, shortened: (§6)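 Using 1536-well format, dye-containing HepG2 suspension was seeded, allowed 5 h at 37 C/5% CO2, dosed by pintool with compounds, positive and negative controls, and imaged for fluorescence across 40 h.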

[16] = qHTS RealTime-Glo MT Cell Viability Assay in HepG2 cells - 32 hour (AID 1224877); note: nearly all actives have a fitted effect of over 55% in size
Procedure, shortened: as §1

[17] = A CellTox Green Cytotoxicity Assay to monitor cytotoxicity in HepG2 cells - 24 hour (AID 1224878); note: nearly all actives have a fitted effect of over 45% in size
Procedure, shortened: as §6

[18] = A CellTox Green Cytotoxicity Assay to monitor cytotoxicity in HepG2 cells - 40 hour (AID 1224879); note: nearly all actives have a fitted effect of over 40% in size
Procedure, shortened: as §6

[19] = qHTS RealTime-Glo MT Cell Viability Assay in HEK293 cells - 0 hour (AID 1224880)
Procedure, shortened: as §5

[20] = qHTS assay to identify small molecule agonists of the hypoxia (HIF-1) signaling pathway - cell viability counter screen (AID 1224844; calls by dose curve; note: nearly all actives have a fitted effect of over 50% in size)
Procedure, shortened: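 Cells (HRE-bla ME-180, 2,000 per well) sat 5 hrs at 37C, got compound for 17 hrs, were read for CCF4-AM FRET, and were finally lysed with CellTiter-Glo for a 30 min room-temperature luminescence read.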

SMILES: BrCCCCCBr
- outcome [1]: inactive
- outcome [2]: inactive
- Potency [3]: inactive
- Potency [4]: inactive
- activity change, positive = activation [5]: 6.39%
- outcome [6]: inactive
- Potency [7]: inactive
- outcome [8]: inactive
- outcome [9]: inactive
- Potency [10]: inactive
- Potency [11]: inactive
- outcome [12]: inactive
- max response [13]: 19.9%
- outcome [14]: inactive
- outcome [15]: inactive
- outcome [16]: inactive
- outcome [17]: inactive
- Potency [18]: inactive
- Potency [19]: inactive

SMILES: O=C(OCC(O)CO)c1ccccc1Nc1ccnc2c(C(F)(F)F)cccc12 (stereo unspecified)
- outcome [20]: inactive
- outcome [1]: inactive
- outcome [6]: inactive
- Potency [7]: 4.25 µM (active)
- outcome [8]: inactive
- outcome [9]: inactive
- Potency [10]: inactive
- Potency [11]: 5.35 µM (active)
- Potency [13]: 3.79 µM (active)
- outcome [14]: inactive
- outcome [15]: inactive
- outcome [16]: inactive
- outcome [17]: inactive
- Potency [18]: inactive
- Potency [19]: inactive

SMILES: CCN(CC)CC(=O)Nc1c(C)cccc1C
- outcome [20]: inactive
- Potency [4]: inactive
- outcome [6]: inactive
- outcome [8]: inactive
- outcome [9]: inactive
- Potency [10]: inactive
- Potency [11]: 10.7 µM (active)
- outcome [12]: inactive
- outcome [14]: inactive
- outcome [15]: inactive
- outcome [16]: inactive
- outcome [17]: inactive
- Potency [18]: inactive

SMILES: COc1cc2c(cc1OC)[C@@H]1CC(=O)[C@@H](CC(C)C)CN1CC2
- outcome [20]: inactive
- outcome [1]: inactive
- outcome [6]: inactive
- Potency [7]: inactive
- outcome [8]: inactive
- outcome [9]: inactive
- Potency [10]: inactive
- Potency [11]: inactive
- outcome [12]: inactive
- max response [13]: -11.9%
- outcome [14]: inactive
- outcome [15]: inactive
- outcome [16]: inactive
- outcome [17]: inactive
- Potency [18]: inactive
- Potency [19]: inactive

SMILES: O=C1c2ccccc2C(=O)C1c1ccccc1
- outcome [20]: inactive
- outcome [1]: inactive
- outcome [6]: inactive
- Potency [7]: inactive
- outcome [8]: inactive
- outcome [9]: inactive
- Potency [10]: inactive
- Potency [11]: inactive
- max response [13]: 3.3%
- outcome [14]: inactive
- outcome [15]: inactive
- outcome [16]: inactive
- outcome [17]: inactive
- Potency [18]: inactive

SMILES: CCOC(=O)c1ccc(OC(=O)CCCCCN=C(N)N)cc1
- outcome [20]: inactive
- outcome [1]: inactive
- outcome [6]: inactive
- Potency [7]: inactive
- outcome [8]: inactive
- outcome [9]: inactive
- Potency [10]: inactive
- Potency [11]: inactive
- outcome [12]: inactive
- max response [13]: -15.8%
- outcome [14]: inactive
- outcome [15]: inactive
- outcome [16]: inactive
- outcome [17]: inactive
- Potency [18]: inactive
- Potency [19]: inactive

SMILES: O=Cc1ccc(Cl)c(Cl)c1
- outcome [20]: inactive
- outcome [2]: inactive
- Potency [3]: inactive
- outcome [6]: inactive
- outcome [8]: inactive
- outcome [9]: inactive
- Potency [10]: inactive
- outcome [12]: inactive
- outcome [15]: inactive
- outcome [16]: inactive
- outcome [17]: inactive
- Potency [18]: inactive

SMILES: CCCCCCCCC(=O)Cl
- outcome [20]: inactive
- outcome [1]: inactive
- Potency [4]: inactive
- activity change, positive = activation [5]: 0.757%
- outcome [6]: inactive
- Potency [7]: inactive
- outcome [8]: inactive
- outcome [9]: inactive
- Potency [10]: inactive
- outcome [12]: inactive
- max response [13]: 10.1%
- outcome [15]: inactive
- outcome [16]: inactive
- outcome [17]: inactive
- Potency [18]: inactive

SMILES: O=S(=O)(O)c1cc(O)c2ccc(Nc3ccccc3)cc2c1
- outcome [20]: inactive
- outcome [2]: inactive
- Potency [3]: inactive
- outcome [6]: inactive
- Potency [7]: inactive
- outcome [8]: inactive
- outcome [9]: inactive
- Potency [10]: inactive
- outcome [12]: inactive
- max response [13]: 11.9%
- outcome [14]: inactive
- outcome [15]: inactive
- outcome [16]: inactive
- outcome [17]: inactive
- Potency [18]: inactive
- Potency [19]: inactive

SMILES: CC1(CO)CN(c2ccccc2)NC1=O (stereo unspecified)
- outcome [20]: inactive
- outcome [2]: inactive
- Potency [3]: inactive
- outcome [6]: inactive
- Potency [7]: inactive
- outcome [8]: inactive
- outcome [9]: inactive
- Potency [10]: inactive
- Potency [11]: inactive
- outcome [12]: inactive
- max response [13]: -10.7%
- outcome [14]: inactive
- outcome [15]: inactive
- outcome [16]: inactive
- outcome [17]: inactive
- Potency [18]: inactive
- Potency [19]: inactive

SMILES: CC[C@H](C)C(=O)O[C@H]1C[C@H](O)C=C2C=C[C@H](C)[C@H](CC[C@@H](O)C[C@@H](O)CC(=O)O)[C@H]21
- outcome [1]: inactive
- outcome [2]: inactive
- Potency [3]: inactive
- outcome [6]: inactive
- Potency [7]: inactive
- outcome [8]: inactive
- outcome [9]: inactive
- Potency [10]: inactive
- outcome [12]: inactive
- max response [13]: 13.5%
- outcome [15]: inactive
- outcome [16]: inactive
- outcome [17]: inactive
- Potency [18]: inactive
- Potency [19]: inactive

SMILES: COCCOCCOCCOCCOCCO
- outcome [1]: inactive
- outcome [2]: inactive
- Potency [3]: inactive
- Potency [4]: inactive
- activity change, positive = activation [5]: 2.08%
- outcome [6]: inactive
- Potency [7]: inactive
- outcome [8]: inactive
- outcome [9]: inactive
- Potency [10]: inactive
- outcome [12]: inactive
- max response [13]: 0.969%
- outcome [14]: inactive
- outcome [15]: inactive
- outcome [16]: inactive
- outcome [17]: inactive
- Potency [18]: inactive
- Potency [19]: inactive
